Bioassay records as filed in PubChem.
G9a inh: inhibitors of human histone lysine methyltransferase G9a. Q96KQ7. G9a H3K9 monomethylation, AlphaScreen, 2 h. Potency, µM (doses to about 102 µM), for the others: top-dose activity, negative = inhibition, usual class: inhibitors. 8.8% of 350,000 active. AID 504332; note: potency is the fitted concentration of half-maximal effect; % is set by controls: 0 for no effect and ±100 for the full control effect; nearly all actives have a fitted effect of over 75% in size
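Chemiluminescent proximity detection of H3K9 monomethylation, read after 10 min bead incubation in the dark. Reaction: 20 nM G9a, 500 nM biotin-H3K9 peptide, 20 uM SAM cofactor, 2 h, room temperature, following 15 min enzyme-compound preincubation.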
PI5P4K alpha inh: blocks human PI5P4K alpha kinase activity; PI5P4Kalpha enzyme, ADP-Glo luminescence, 60 min; active compounds read low; max response, %; 1.2% of 330,000 active; AID 652105; active = max response of -50% or lower; inconclusive = between -30% and -50%; inactive = -30% or higher; note: value at the top dose of about 77 µM; % is set by controls: 0 for no effect and ±100 for the full control effect
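Reactions run in 0.038 M HEPES pH 7.4, 0.28 mM EGTA, 0.1% CHAPS and 5% DMSO, with PI5P4Kalpha, substrate, compound and 5 microM ATP final, one hour at room temperature. Readout is ADP-Glo luminescence.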
BAZ2B block: BAZ2B (human) inhibition | Q9UIF8 | AlphaScreen BAZ2B-H3K14Ac peptide displacement | Potency, µM (top dose mostly 114 µM), without a hit: top-dose activity change, negative = inhibition, actives largely listed as inhibitors | 4.4% of 360,000 active | AID 504333; note: potency is the fitted concentration of half-maximal effect; % is set by controls: 0 for no effect and ±100 for the full control effect; nearly all actives have a fitted effect of over 60% in size
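Compounds, titrated to a top concentration of 110 uM, were incubated 30 min at room temperature with preformed BAZ2B/acetyl-K14 H3 peptide complex (50 nM each). Proximity signal was measured by AlphaScreen after 20 min with beads.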
HP1b binding inh: HP1-beta chromodomain-methylated histone interaction inhibition; P83916; 0.56% of 390,000 active; Potency, µM (doses to about 114 µM), for inactives: top-dose activity change, negative = inhibition, hits mostly inhibitors; AlphaScreen HP1-beta / biotin-H3K9me3 peptide binding; note: potency is the fitted concentration of half-maximal effect; nearly all actives have a fitted effect of over 70% in size
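HP1-beta protein (50 nM final) preincubated 30 min at room temperature with biotinylated H3(1-18)K9me3 peptide (50 nM) in PBS pH 7.4, 0.01% Tween-20, then compound added for 30 min. AlphaScreen streptavidin donor/nickel chelate acceptor beads (10 ug/mL final), 30 min dark, luminescence read.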
L3MBTL1 block: L3MBTL1 (human) inhibition | Q9Y468 | AlphaScreen L3MBTL1–H3K9me1 peptide binding | Potency, µM (titrated, usually from 57.1 µM), without a hit: at the highest dose activity, negative = inhibition, usual class: inhibitors | 0.66% of 230,000 active; note: potency is the fitted concentration of half-maximal effect; % is set by controls: 0 for no effect and ±100 for the full control effect; nearly all actives have a fitted effect of over 60% in size
Target sequence (Q9Y468 whole entry, looked up): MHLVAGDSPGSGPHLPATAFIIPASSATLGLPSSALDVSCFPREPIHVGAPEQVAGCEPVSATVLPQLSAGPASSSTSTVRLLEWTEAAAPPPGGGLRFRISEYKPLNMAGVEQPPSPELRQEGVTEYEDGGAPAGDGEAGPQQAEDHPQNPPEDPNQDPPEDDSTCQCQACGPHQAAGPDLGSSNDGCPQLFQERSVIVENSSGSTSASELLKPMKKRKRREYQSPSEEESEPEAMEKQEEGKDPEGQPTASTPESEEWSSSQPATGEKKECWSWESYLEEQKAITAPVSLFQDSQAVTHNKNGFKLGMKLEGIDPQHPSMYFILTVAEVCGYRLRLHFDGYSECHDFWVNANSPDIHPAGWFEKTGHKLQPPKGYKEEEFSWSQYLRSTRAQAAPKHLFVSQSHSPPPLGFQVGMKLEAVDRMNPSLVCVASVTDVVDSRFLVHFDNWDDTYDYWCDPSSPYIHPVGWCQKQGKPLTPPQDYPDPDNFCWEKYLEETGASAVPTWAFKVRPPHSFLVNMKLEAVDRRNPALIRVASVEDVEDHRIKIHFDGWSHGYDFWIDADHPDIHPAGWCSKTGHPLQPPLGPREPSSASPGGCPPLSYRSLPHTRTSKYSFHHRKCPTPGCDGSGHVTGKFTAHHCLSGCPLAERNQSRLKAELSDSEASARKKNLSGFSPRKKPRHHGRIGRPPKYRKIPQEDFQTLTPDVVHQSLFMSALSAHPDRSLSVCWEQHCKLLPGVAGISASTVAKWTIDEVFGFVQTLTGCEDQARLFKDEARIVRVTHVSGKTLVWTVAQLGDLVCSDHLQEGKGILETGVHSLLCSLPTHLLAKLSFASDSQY
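AlphaScreen assay: L3MBTL1 (50 nM final) was preincubated 30 min at room temperature with biotinylated H3(1-15)K9me1 peptide (75 nM final), then 30 min with library compounds; streptavidin donor and nickel chelate acceptor beads (10 ug/mL final) added, 30 min dark.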
JMJD2A Tudor: JMJD2A Tudor domain (human) inhibition. O75164. AlphaScreen JMJD2A-Tudor / H3K4me3 peptide binding. Potency, µM (top dose mostly 114 µM), inactives show at the highest dose activity change, negative = inhibition, hits mostly inhibitors. 4.4% of 390,000 active. AID 504339; note: potency is the fitted concentration of half-maximal effect; % is set by controls: 0 for no effect and ±100 for the full control effect; nearly all actives have a fitted effect of over 50% in size
Starred values were filed as active, the others as inactive; ! = not confirmed by another sample; [ ] = another dose, or the depositor's remark. In the library only some 11% were active in any assay of this set; here they are far more common. Unless noted, calls come from the whole dose curve; as a rule, active = well fitted inhibition curve with a large enough effect; inconclusive = small, poorly fitted or top-dose-only effect; inactive = no such curve, though single readings can be large or run the other way.

For O=[N+]([O-])c1ccc2ncnc(N3CCN(Cc4ccc5c(c4)OCO5)CC3)c2c1 the results were PI5P4K alpha inh -2, BAZ2B block 40µM*, HP1b binding inh -12%, L3MBTL1 block -8% and JMJD2A Tudor inconclusive.
Screening CCCS(=O)(=O)C/C(N)=N/OC(=O)c1ccccc1Cl returned G9a inh 40µM*, PI5P4K alpha inh -1, BAZ2B block -32%, HP1b binding inh 10% and JMJD2A Tudor -9%.
For COc1ccccc1C(=O)Nc1cccc(C(=O)OCc2cc(=O)n3nc(C)sc3n2)c1 the results were G9a inh 1%[59 µM], BAZ2B block -4%, HP1b binding inh 9% and JMJD2A Tudor -18%.
For Cn1c(=O)c(-c2cc(F)cc(F)c2)nc2cnc(N3CCOCC3)nc21 the results were G9a inh 3%[0.501 µM].
Screening CN(C(=O)COC(=O)c1cc([N+](=O)[O-])ccc1N1CCOCC1)C1CCCCC1 returned PI5P4K alpha inh -14.
O=C(C1CC(=O)N(c2ccc(Cl)cc2)C1)N1CCCCCC1 (centres undefined) was read as G9a inh inconclusive, PI5P4K alpha inh -12, BAZ2B block -27%, HP1b binding inh -6% and JMJD2A Tudor -4%.
For COc1ccc(C(CCN2CCN(c3ccccc3)CC2)c2c(OC)cc(OC)c3c(-c4ccccc4)cc(=O)oc23)cc1 (centres undefined) the results were G9a inh inconclusive, PI5P4K alpha inh -8, BAZ2B block inconclusive, HP1b binding inh -9% and JMJD2A Tudor inconclusive.
For COc1ccc(CN(Cc2cccn2C)C(=O)c2cc3cc(OC)ccc3[nH]2)cc1 the results were G9a inh 50µM*, PI5P4K alpha inh 14, BAZ2B block inconclusive, HP1b binding inh -31% and JMJD2A Tudor inconclusive.
Screening Cc1cc(C)c(OCCCCCNCCO)c(C)c1 returned G9a inh 5%, BAZ2B block 11%, HP1b binding inh 22% and JMJD2A Tudor -23%.
For CCc1cccc(C)c1NC(=O)Cn1cnc2c1c(=O)n(C)c(=O)n2C the results were G9a inh 8%[59 µM], BAZ2B block 3%, HP1b binding inh 10% and JMJD2A Tudor -18%.
Screening COc1cc(CN2CCN(C(=O)c3cccc4ccccc34)CC2)cc(OC)c1OC returned G9a inh 20µM*, PI5P4K alpha inh 12, BAZ2B block 56µM*, HP1b binding inh inconclusive, L3MBTL1 block 0% and JMJD2A Tudor 20µM*.
`CC(=O)[C@@H]1[C@@H](C(=O)c2ccccc2)[C@]2(C(=O)Nc3ccccc32)[C@H]2C=Cc3cc(F)ccc3N12` gave G9a inh 8.9µM*, PI5P4K alpha inh inconclusive, BAZ2B block inconclusive, HP1b binding inh -31%, L3MBTL1 block 2% and JMJD2A Tudor -36%.
Screening CCc1nn(CC(=O)NC(C)CCc2ccccc2)c(=O)c2cc3cc(F)ccc3n12 (centres undefined) returned G9a inh 50µM*!, PI5P4K alpha inh -7, BAZ2B block inconclusive, HP1b binding inh -1% and JMJD2A Tudor -12%.
`Nc1nc(N)c(N=Nc2ccc(Cl)cc2)c(=O)[nH]1` gave G9a inh 2%, PI5P4K alpha inh -77*, BAZ2B block -7%, HP1b binding inh 8%, L3MBTL1 block -35% and JMJD2A Tudor -27%.
For Cc1sc(-c2ccccn2)nc1OC(=O)c1ccc(F)cc1F the results were G9a inh 10µM*, PI5P4K alpha inh 1, BAZ2B block 79µM*, HP1b binding inh 30%, L3MBTL1 block 33% and JMJD2A Tudor -7%.
For CCN(C(=O)CSc1nnc(-c2cc(OC)c(OC)c(OC)c2)o1)c1ccccc1 the results were G9a inh -45%[59 µM], BAZ2B block 56µM*, HP1b binding inh 16% and JMJD2A Tudor inconclusive.
For CCC(C)n1c(=O)c2sccc2n2c(CCCC(=O)NCc3ccccc3Cl)nnc12 (centres undefined) the results were G9a inh -4%[59 µM], BAZ2B block -12%, HP1b binding inh 13% and JMJD2A Tudor -20%.
`COc1ncc2nc(-c3cc(F)cc(F)c3)c(=O)n(CCc3ccccc3)c2n1` gave G9a inh -5%[12.7 µM].
Cc1ccc(C)c(N2CCN(C(=O)c3cnn(C(C)(C)C)c3C3CCN(C(=O)OC(C)(C)C)CC3)CC2)c1 was read as G9a inh -42%[59 µM], BAZ2B block -10%[57.1 µM], HP1b binding inh -3% and JMJD2A Tudor -35%.
COC(=O)c1c(C)oc2ccc(N(C(=O)Oc3ccccc3)S(=O)(=O)c3ccc(C(C)(C)C)cc3)cc12 was read as G9a inh -37%[59 µM], BAZ2B block -8%, HP1b binding inh 0% and JMJD2A Tudor -27%.
Screening O=C(NCCCNCCCNC(=O)c1ccc(/C=N/O)nc1)c1ccc(/C=N/O)nc1 returned PI5P4K alpha inh -1, BAZ2B block 1.4µM*, HP1b binding inh 45% and JMJD2A Tudor 5.6µM*.
`CC(C)(C)c1ccc(/C=N/Nc2cccc(C(=O)O)c2)cc1` gave G9a inh 28µM*, PI5P4K alpha inh -2, BAZ2B block -24%, HP1b binding inh 15% and JMJD2A Tudor -33%.
`COc1ccc(CC(=O)NCc2nnc(SCC(=O)c3ccc(OC)cc3)n2C)cc1` gave G9a inh -26%, PI5P4K alpha inh 1, BAZ2B block -3%, HP1b binding inh 44%, L3MBTL1 block 6% and JMJD2A Tudor -11%.
Screening CCn1c(SCC(=O)N/N=C(\C)c2ccncc2)nnc1-c1ccc(C)cc1 returned G9a inh 50µM*, PI5P4K alpha inh 1, BAZ2B block -1%, HP1b binding inh 28%, L3MBTL1 block -3% and JMJD2A Tudor -17%.
`CN=c1scc(C)n1/N=C/c1ccc(O)cc1O` gave G9a inh -9%[59 µM], PI5P4K alpha inh -3, BAZ2B block 40µM*, HP1b binding inh -38%, L3MBTL1 block -14% and JMJD2A Tudor inconclusive.
COc1ccc(-c2ccc(=O)n(CC(=O)Nc3cc(OC)ccc3OC)n2)cc1 was read as G9a inh -2%[59 µM], BAZ2B block -37%, HP1b binding inh -26% and JMJD2A Tudor -27%.
COC(=O)C(C)Sc1nnc2n(-c3cccc(C)c3)c(=O)c3c4c(sc3n12)CCCC4 (centres undefined) was read as G9a inh 25µM*, PI5P4K alpha inh -1, BAZ2B block 3%, HP1b binding inh 32%, L3MBTL1 block -5% and JMJD2A Tudor -22%.
Cc1cccc(C)c1NC(=S)/C(=C(\[O-])c1cccs1)[n+]1ccccc1 was read as G9a inh 7.9µM*, PI5P4K alpha inh -10, BAZ2B block 0%, HP1b binding inh 37%, L3MBTL1 block 24% and JMJD2A Tudor -31%.
Cn1nnnc1SCC(=O)N1N=C(c2ccc(Cl)cc2)CC1c1ccco1 (centres undefined) was read as PI5P4K alpha inh 1, HP1b binding inh 4%, L3MBTL1 block -2% and JMJD2A Tudor -26%.
For OCc1ccccc1OCCCN1CCC(Cc2ccccc2)CC1 the results were G9a inh 35µM*, PI5P4K alpha inh 3, BAZ2B block inconclusive, HP1b binding inh inconclusive, L3MBTL1 block 4% and JMJD2A Tudor 22µM*.
